# Tests used:
# Test in all cases: DAPPL (digital affinity profiling via proximity ligation, sequencing); 10 mM Tris-HCl pH 7.5, 50 mM NaCl, 1 mM DTT, 4% glycerol, room temperature, 30 min; GST-TFs on glutathione beads, 16-mer random dsDNA library, 0.1% formaldehyde crosslink after washing; high values mean tight binding
# FLI1 = target: T1, FLI1 (Homo sapiens, UniProt Q01543 1-452); conditions: protein: recombinant; tags: N-terminal GST; dsDNA, one strand shown
# T1 sequence: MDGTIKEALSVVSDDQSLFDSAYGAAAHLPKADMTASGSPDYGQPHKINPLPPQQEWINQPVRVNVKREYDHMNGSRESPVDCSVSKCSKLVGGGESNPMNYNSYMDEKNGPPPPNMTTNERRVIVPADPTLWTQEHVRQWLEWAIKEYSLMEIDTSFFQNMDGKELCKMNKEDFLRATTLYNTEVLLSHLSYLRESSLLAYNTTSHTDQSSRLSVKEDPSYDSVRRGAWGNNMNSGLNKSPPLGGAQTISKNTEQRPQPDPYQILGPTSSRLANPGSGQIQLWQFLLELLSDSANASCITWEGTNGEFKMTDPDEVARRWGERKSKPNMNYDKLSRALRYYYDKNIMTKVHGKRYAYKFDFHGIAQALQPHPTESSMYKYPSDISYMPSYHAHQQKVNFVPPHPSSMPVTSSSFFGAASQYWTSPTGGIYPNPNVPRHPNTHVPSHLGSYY
# Summary of the method: (§1)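 Pools were built from human transcription factors expressed in yeast as GST fusions, captured on glutathione beads and DNA-barcoded, along with a tag-only sample. Incubation with 200 nmole of a 16-mer random double-stranded DNA library lasted 30 min at room temperature in Tris/NaCl/DTT/glycerol buffer, and was followed by washing, 0.1% formaldehyde crosslinking, proximity ligation, PCR amplification and Illumina NextSeq500 sequencing. Binding signal is the quotient of each hexamer's read frequency for a factor and its frequency for the tag-only sample.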
# ELK1 = target: T2, ELK1 (Homo sapiens, UniProt P19419 1-428); conditions: protein: recombinant; tags: N-terminal GST; dsDNA, one strand shown
# T2 sequence: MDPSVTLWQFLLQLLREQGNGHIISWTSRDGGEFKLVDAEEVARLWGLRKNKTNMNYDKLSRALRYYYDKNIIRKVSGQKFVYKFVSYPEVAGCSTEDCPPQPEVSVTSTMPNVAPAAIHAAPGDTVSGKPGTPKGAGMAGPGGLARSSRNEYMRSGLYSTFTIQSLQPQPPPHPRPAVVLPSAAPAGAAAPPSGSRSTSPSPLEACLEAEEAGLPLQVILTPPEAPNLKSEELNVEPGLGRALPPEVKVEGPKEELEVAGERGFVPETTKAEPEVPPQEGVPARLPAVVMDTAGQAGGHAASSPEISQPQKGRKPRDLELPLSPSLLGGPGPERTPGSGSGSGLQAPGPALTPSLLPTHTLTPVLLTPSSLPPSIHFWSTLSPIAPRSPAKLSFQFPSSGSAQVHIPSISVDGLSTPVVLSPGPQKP
# Summary of the method: as §1
# GABPA = target: T3, GABPA (Homo sapiens, UniProt Q06546 1-454); conditions: protein: recombinant; tags: N-terminal GST; dsDNA, one strand shown
# T3 sequence: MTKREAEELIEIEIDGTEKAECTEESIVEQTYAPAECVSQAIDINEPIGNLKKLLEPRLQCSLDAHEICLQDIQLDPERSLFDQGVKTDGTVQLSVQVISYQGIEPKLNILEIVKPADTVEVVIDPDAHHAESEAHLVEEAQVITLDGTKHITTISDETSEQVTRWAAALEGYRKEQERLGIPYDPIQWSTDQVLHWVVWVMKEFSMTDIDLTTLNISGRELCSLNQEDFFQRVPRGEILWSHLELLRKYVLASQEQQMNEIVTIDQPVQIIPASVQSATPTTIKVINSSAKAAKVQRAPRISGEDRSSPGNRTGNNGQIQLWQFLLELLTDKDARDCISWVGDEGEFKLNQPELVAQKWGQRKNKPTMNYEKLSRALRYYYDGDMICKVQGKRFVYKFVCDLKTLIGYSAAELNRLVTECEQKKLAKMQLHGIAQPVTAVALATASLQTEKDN
# Summary of the method: as §1
# ERG = target: T4, ERG (Homo sapiens, UniProt P11308 1-479); conditions: protein: recombinant; tags: N-terminal GST; dsDNA, one strand shown
# T4 sequence: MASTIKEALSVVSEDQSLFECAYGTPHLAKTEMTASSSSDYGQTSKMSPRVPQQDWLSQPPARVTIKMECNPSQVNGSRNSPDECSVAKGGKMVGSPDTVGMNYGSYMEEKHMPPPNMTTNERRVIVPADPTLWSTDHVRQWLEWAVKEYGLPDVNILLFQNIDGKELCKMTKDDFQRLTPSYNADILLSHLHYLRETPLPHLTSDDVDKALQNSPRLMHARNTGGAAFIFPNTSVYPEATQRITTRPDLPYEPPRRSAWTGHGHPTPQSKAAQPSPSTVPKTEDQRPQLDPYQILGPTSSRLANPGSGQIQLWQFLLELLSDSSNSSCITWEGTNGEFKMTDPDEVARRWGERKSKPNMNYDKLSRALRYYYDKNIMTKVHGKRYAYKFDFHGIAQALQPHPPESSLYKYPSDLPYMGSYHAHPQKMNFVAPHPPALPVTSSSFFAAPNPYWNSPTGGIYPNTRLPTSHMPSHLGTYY
# Summary of the method: as §1
# ELF1 = ELF1 (Homo sapiens, UniProt P32519 1-619); conditions: protein: recombinant; tags: N-terminal GST; dsDNA, one strand shown
# ELF1, sequence (P32519 whole entry): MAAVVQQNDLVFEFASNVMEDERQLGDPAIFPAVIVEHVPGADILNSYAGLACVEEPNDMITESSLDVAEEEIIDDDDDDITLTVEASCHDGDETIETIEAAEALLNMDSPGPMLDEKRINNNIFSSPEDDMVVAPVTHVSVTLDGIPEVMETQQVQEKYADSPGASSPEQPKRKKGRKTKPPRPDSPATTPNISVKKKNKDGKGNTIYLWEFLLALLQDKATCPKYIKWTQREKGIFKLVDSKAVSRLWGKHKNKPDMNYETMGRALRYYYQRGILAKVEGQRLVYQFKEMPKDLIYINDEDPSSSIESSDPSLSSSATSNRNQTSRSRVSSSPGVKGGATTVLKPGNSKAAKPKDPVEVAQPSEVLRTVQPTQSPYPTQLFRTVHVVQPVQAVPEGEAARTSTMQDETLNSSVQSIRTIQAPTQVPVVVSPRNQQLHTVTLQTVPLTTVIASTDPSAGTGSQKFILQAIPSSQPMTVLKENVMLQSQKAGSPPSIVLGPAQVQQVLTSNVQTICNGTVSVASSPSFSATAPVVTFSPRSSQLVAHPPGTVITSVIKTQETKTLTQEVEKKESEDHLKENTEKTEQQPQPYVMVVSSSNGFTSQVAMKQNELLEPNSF
# Summary of the method: as §1
# EHF = target: T5, EHF (Homo sapiens, UniProt Q9NZC4 1-300); conditions: protein: recombinant; tags: N-terminal GST; dsDNA, one strand shown
# T5 sequence: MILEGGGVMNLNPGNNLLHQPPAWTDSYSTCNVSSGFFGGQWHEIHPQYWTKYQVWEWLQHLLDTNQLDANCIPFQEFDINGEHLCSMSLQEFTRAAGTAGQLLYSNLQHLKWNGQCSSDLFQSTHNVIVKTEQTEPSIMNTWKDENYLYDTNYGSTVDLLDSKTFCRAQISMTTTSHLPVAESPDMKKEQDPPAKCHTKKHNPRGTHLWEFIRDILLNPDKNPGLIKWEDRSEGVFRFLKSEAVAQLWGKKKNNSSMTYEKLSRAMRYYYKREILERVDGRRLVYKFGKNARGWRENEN
# Summary of the method: as §1
# SPI1 = SPI1 (Homo sapiens, UniProt P17947 1-270); conditions: protein: recombinant; tags: N-terminal GST; dsDNA, one strand shown
# Summary of the method: as §1
# SPIB = SPIB (Homo sapiens, UniProt Q01892 1-262); conditions: protein: recombinant; tags: N-terminal GST; dsDNA, one strand shown
# SPIB, sequence (Q01892 whole entry): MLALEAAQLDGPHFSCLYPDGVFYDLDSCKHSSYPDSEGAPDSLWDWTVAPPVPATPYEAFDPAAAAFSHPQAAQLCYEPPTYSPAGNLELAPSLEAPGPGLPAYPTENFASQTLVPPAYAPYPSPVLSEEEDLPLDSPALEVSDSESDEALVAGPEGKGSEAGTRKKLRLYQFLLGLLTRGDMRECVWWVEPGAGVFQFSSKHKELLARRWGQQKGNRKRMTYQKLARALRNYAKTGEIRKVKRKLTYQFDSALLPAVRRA
# Summary of the method: as §1
# ELK3 = target: T6, ELK3 (Homo sapiens, UniProt P41970 1-407); conditions: protein: recombinant; tags: N-terminal GST; dsDNA, one strand shown
# T6 sequence: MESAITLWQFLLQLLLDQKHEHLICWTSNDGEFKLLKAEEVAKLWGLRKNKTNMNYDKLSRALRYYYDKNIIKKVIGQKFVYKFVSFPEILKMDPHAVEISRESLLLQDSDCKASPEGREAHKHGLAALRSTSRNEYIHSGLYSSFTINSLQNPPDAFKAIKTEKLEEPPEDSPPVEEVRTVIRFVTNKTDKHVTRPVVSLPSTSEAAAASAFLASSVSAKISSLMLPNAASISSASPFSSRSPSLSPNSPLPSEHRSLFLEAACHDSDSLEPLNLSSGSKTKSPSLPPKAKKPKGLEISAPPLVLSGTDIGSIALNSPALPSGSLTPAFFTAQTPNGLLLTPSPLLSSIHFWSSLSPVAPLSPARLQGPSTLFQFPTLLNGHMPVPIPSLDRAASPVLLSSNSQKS
# Summary of the method: as §1
# FEV = target: T7, FEV (Homo sapiens, UniProt Q99581 1-238); conditions: protein: recombinant; tags: N-terminal GST; dsDNA, one strand shown
# T7 sequence: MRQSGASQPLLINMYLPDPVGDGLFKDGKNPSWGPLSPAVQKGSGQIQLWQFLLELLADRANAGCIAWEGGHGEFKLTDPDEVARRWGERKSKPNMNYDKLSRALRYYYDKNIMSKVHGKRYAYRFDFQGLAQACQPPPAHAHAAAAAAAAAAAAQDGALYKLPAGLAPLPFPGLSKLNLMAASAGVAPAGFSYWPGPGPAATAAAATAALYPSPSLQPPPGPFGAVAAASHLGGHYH
# Summary of the method: as §1
# ETV5 = ETV5 (Homo sapiens, UniProt P41161 1-510); conditions: protein: recombinant; tags: N-terminal GST; dsDNA, one strand shown
# ETV5, sequence (P41161 whole entry): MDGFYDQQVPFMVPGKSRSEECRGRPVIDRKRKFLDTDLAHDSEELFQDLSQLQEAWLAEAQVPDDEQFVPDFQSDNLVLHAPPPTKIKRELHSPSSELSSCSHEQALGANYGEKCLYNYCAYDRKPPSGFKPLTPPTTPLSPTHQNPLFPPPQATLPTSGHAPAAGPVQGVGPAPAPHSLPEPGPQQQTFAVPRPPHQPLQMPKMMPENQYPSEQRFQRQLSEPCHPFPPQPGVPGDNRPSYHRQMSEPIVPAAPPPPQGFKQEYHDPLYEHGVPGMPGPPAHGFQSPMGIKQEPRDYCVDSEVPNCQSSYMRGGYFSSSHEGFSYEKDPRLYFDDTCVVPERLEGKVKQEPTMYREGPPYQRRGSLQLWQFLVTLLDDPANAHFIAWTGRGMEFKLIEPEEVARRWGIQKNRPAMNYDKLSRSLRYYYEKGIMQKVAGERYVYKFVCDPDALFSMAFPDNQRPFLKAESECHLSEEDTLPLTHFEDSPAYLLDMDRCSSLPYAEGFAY
# Summary of the method: as §1
# HSF1 = HSF1 (Homo sapiens, UniProt Q00613 1-529); conditions: protein: recombinant; tags: N-terminal GST; chain copies: 3; dsDNA, one strand shown
# HSF1, sequence (Q00613 whole entry): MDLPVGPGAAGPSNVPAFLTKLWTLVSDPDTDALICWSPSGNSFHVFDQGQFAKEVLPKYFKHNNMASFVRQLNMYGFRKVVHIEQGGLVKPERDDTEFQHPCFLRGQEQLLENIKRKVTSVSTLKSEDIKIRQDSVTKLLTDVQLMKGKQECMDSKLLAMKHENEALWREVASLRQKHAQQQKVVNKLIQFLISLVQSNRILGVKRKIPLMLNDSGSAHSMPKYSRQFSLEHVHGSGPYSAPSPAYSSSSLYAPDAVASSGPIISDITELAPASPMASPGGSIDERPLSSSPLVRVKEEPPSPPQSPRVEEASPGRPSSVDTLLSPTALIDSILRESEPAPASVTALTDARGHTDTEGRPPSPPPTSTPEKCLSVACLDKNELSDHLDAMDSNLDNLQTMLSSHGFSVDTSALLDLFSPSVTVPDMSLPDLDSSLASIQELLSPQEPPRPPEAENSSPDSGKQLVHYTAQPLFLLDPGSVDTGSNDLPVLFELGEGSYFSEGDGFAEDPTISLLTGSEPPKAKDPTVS
# Summary of the method: as §1
# SPIC = target: T8, SPIC (Homo sapiens, UniProt Q8N5J4 1-248); conditions: protein: recombinant; tags: N-terminal GST; dsDNA, one strand shown
# T8 sequence: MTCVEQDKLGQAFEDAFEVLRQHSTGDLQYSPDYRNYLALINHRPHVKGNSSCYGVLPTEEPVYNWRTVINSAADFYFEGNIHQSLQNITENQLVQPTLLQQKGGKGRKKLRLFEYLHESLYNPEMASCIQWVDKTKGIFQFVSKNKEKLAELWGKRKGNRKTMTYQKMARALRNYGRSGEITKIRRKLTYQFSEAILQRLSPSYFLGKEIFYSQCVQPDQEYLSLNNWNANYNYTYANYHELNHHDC
# Summary of the method: as §1
# ELF4 = ELF4 (Homo sapiens, UniProt Q99607 1-663); conditions: protein: recombinant; tags: N-terminal GST; dsDNA, one strand shown
# ELF4, sequence (Q99607 whole entry): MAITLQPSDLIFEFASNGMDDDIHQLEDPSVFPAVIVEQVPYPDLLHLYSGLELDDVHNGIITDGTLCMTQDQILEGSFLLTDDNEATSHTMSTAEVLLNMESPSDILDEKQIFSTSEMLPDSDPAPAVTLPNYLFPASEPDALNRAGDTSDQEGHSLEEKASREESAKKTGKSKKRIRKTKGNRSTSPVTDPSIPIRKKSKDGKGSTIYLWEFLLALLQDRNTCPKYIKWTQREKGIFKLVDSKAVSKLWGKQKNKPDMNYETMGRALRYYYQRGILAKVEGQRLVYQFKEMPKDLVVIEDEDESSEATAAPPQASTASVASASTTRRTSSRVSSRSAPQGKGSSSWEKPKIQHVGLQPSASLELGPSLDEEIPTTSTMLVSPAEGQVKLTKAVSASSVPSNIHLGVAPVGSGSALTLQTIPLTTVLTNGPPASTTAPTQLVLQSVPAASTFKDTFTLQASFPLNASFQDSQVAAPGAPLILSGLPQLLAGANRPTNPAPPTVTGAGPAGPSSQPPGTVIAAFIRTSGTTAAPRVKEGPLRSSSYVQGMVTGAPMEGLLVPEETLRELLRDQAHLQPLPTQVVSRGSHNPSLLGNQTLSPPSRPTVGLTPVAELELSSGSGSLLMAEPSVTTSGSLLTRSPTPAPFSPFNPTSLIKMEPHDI
# Summary of the method: as §1
# ELK4 = target: T9, ELK4 (Homo sapiens, UniProt P28324-2 1-405); conditions: protein: recombinant; tags: N-terminal GST; dsDNA, one strand shown
# T9 sequence: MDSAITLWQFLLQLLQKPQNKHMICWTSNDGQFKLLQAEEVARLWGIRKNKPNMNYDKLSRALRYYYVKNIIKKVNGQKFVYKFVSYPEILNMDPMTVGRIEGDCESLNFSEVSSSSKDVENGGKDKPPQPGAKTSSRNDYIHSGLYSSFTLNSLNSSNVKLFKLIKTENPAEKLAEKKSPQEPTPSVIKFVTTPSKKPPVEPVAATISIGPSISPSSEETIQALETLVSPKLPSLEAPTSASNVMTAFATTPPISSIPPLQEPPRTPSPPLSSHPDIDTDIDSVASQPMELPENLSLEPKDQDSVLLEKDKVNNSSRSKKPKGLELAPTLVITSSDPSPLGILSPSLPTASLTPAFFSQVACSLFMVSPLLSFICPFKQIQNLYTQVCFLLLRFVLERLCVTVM
# Summary of the method: as §1
# ETV2 = target: T10, ETV2 (Homo sapiens, UniProt O00321 1-342); conditions: protein: recombinant; tags: N-terminal GST; dsDNA, one strand shown
# T10 sequence: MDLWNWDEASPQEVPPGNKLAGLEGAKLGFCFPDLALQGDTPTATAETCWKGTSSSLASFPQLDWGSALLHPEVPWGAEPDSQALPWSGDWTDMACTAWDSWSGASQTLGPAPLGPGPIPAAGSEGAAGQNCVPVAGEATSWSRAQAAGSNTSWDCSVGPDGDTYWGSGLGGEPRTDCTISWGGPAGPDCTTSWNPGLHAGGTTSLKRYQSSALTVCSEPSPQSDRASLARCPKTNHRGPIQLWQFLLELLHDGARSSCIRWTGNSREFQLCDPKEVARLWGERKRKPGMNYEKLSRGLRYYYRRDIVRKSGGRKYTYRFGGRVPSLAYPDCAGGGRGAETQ
# Summary of the method: as §1
# ELF3 = target: T11, ELF3 (Homo sapiens, UniProt P78545 1-371); conditions: protein: recombinant; tags: N-terminal GST; dsDNA, one strand shown
# T11 sequence: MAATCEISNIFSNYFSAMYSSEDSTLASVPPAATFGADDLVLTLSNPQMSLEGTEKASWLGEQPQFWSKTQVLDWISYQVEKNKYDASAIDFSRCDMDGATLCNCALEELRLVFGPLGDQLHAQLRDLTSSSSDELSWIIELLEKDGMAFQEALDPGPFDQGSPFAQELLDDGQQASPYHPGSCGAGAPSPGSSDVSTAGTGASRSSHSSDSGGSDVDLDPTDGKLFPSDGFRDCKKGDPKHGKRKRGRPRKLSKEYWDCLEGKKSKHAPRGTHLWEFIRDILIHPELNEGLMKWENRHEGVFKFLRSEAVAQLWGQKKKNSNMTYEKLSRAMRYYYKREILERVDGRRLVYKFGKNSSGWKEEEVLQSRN
# Summary of the method: as §1
# CRX = CRX (Homo sapiens, UniProt O43186 1-299); conditions: protein: recombinant; tags: N-terminal GST; dsDNA, one strand shown
# CRX, sequence (O43186 whole entry): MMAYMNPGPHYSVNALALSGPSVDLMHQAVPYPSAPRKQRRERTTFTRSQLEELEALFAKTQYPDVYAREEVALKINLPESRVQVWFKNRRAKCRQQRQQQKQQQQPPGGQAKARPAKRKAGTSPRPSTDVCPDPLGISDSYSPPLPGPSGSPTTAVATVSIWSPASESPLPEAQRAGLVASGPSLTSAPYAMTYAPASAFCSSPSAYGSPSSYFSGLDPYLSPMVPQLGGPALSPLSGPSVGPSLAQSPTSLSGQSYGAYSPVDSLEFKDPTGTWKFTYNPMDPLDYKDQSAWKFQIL
# Summary of the method: as §1
# ETV1 = ETV1 (Homo sapiens, UniProt P50549 1-477); conditions: protein: recombinant; tags: N-terminal GST; dsDNA, one strand shown
# ETV1, sequence (P50549 whole entry): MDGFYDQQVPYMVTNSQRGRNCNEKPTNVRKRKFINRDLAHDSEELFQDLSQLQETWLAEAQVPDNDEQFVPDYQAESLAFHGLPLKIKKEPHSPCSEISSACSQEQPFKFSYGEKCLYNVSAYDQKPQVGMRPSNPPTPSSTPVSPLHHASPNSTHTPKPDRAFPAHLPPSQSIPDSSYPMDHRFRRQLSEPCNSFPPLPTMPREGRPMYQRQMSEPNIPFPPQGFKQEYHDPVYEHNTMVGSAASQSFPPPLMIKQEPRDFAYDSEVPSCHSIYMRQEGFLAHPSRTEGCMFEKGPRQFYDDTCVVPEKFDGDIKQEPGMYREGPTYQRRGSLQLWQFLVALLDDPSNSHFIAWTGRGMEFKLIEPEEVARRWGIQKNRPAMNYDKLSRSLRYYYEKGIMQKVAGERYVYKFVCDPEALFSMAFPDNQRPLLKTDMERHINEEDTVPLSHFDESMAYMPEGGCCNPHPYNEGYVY
# Summary of the method: as §1
sequence,measurement,setting,value
ATGAAC,binding signal,FLI1,"1.31 fold enrichment (6-mer frequency, TF over GST control)"
same,binding signal,ELK1,"1.28 fold enrichment (6-mer frequency, TF over GST control)"
same,binding signal,GABPA,"1.27 fold enrichment (6-mer frequency, TF over GST control)"
same,binding signal,ERG,"1.19 fold enrichment (6-mer frequency, TF over GST control)"
same,binding signal,ELF1,"1.27 fold enrichment (6-mer frequency, TF over GST control)"
same,binding signal,EHF,"1.32 fold enrichment (6-mer frequency, TF over GST control)"
same,binding signal,SPI1,"1.21 fold enrichment (6-mer frequency, TF over GST control)"
same,binding signal,SPIB,"1.27 fold enrichment (6-mer frequency, TF over GST control)"
same,binding signal,ELK3,"1.44 fold enrichment (6-mer frequency, TF over GST control)"
same,binding signal,FEV,"1.26 fold enrichment (6-mer frequency, TF over GST control)"
same,binding signal,ETV5,"1.29 fold enrichment (6-mer frequency, TF over GST control)"
same,binding signal,HSF1,"1.21 fold enrichment (6-mer frequency, TF over GST control)"
same,binding signal,SPIC,"1.39 fold enrichment (6-mer frequency, TF over GST control)"
same,binding signal,ELF4,"1.36 fold enrichment (6-mer frequency, TF over GST control)"
same,binding signal,ELK4,"1.31 fold enrichment (6-mer frequency, TF over GST control)"
same,binding signal,ETV2,"1.11 fold enrichment (6-mer frequency, TF over GST control)"
same,binding signal,ELF3,"1.38 fold enrichment (6-mer frequency, TF over GST control)"
same,binding signal,CRX,"1.13 fold enrichment (6-mer frequency, TF over GST control)"
same,binding signal,ETV1,"1.38 fold enrichment (6-mer frequency, TF over GST control)"

# — PMC7862700, “An all-to-all approach to the identification of sequence-specific readers for epigenetic DNA modifications on cytosine”
